{"source": "the supplement of paper PMC4894684", "note": "Counter-ions that a name gives are not always drawn. ± gives the standard deviation of the averaged measurements."}
{"system": "Toxoplasma gondii RH (in HFF)", "experiment": "parasite growth relative to the screen mean (all compounds = 100%); higher = less inhibition of parasite growth", "details": "5 µM; 72 h; oxygen 21 %", "in_short": "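RH β-Gal–GFP Toxoplasma at MOI 1:5 was used to infect confluent human foreskin fibroblasts in 96-well plates within 2 h of pin-transferring compounds to 5 µM final. After 72 h at 21% O2, parasite number was determined by CPRG β-Gal assay against standard curves on the same plate. Growth is relative to the screen mean and averaged over two screens, with all compounds = 100%.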", "units": {"parasite growth": "%"}}
{"molecule": "NC(=S)N/N=C/c1coc2ccccc2c1=O.[Cl][Cu][Cl]", "parasite growth": "37.1 ± 24"}
{"molecule": "CN1C[C@H](C(=O)N[C@]2(C)O[C@@]3(O)[C@@H]4CCCN4C(=O)[C@H](Cc4ccccc4)N3C2=O)C[C@@H]2c3cccc4[nH]cc(c34)C[C@H]21", "note": "[Dihydroergotamine mesylate]", "parasite growth": "39.27 ± 0.23"}
{"molecule": "Oc1ccc2c3c1O[C@H]1c4[nH]c5ccccc5c4C[C@@]4(O)[C@@H](C2)N(CC2CC2)CC[C@]314", "note": "[Naltrindole hydrochloride]", "parasite growth": "148 ± 35"}
{"molecule": "c1ccc2sc(C3(N4CCCCC4)CCCCC3)cc2c1", "note": "[BTCP maleate]", "parasite growth": "64.9 ± 4.1"}
{"molecule": "NC1(c2ccccc2Cl)CCCCC1=O", "note": "(stereo not given) [Norketamine hydrochloride]", "parasite growth": "86.9 ± 27"}
{"molecule": "O=C(N[C@H]1CN2CCC1CC2)c1ccc(Cl)cc1", "parasite growth": "146 ± 25"}
{"molecule": "C[N+](C)(C)CC#CCN1CCCC1=O", "note": "[Oxotremorine M]", "parasite growth": "172 ± 41"}
{"molecule": "Cc1onc(O)c1CC(N)C(=O)O", "note": "(racemic) [(RS)-AMPA hydrobromide]", "parasite growth": "121 ± 16"}
{"molecule": "CC(C)C[C@@H](N)C1(c2ccc(Cl)cc2)CCC1", "parasite growth": "111.4 ± 0.42"}
{"molecule": "CC[C@@H](CO)NC(=O)[C@@H]1C=C2c3cccc4c3c(cn4C)C[C@H]2N(C)C1", "note": "[Methysergide maleate]", "parasite growth": "189 ± 24"}
{"molecule": "O=C1CN=C(c2cccc(Br)c2)c2oc3ccccc3c2N1", "parasite growth": "96 ± 4.5"}
{"molecule": "N=C(N)NN", "note": "[Aminoguanidine hydrochloride]", "parasite growth": "124 ± 28"}
{"molecule": "C[C@@]12N[C@@H](Cc3ccccc31)c1ccccc12", "note": "[(-)-MK 801 maleate]", "parasite growth": "111 ± 10"}
{"molecule": "CN1C[C@H](CNC(=O)OCc2ccccc2)C[C@@H]2c3cccc4c3c(cn4C)C[C@H]21", "note": "[Metergoline]", "parasite growth": "71 ± 0.52"}
{"molecule": "c1ccc(CC(c2ccccc2)N2CCCCC2)cc1", "note": "(racemic) [(±)-1-(1,2-Diphenylethyl)piperidine maleate]", "parasite growth": "124 ± 20"}
{"molecule": "O=C1Nc2cc(Cl)c(Cl)cc2N2CCNCC12", "note": "(stereo not given)", "parasite growth": "176 ± 7.8"}
{"molecule": "COc1ccc2c(c1)c(CCN1CCOCC1)c(C)n2C(=O)c1cccc(Cl)c1Cl", "parasite growth": "145 ± 22"}
{"molecule": "O=C(O)c1ccc2[nH]cc(CCCCN3CC=C(c4ccccc4)CC3)c2c1", "note": "[Carmoxirole hydrochloride]", "parasite growth": "103 ± 7.4"}
{"molecule": "C=CCN1C[C@H](C)N([C@H](c2ccc(C(=O)N(CC)CC)cc2)c2cccc(O)c2)C[C@H]1C", "parasite growth": "110 ± 22"}
{"molecule": "COc1cc2c(cc1OC)C1CC(=O)C(CC(C)C)CN1CC2", "note": "(stereo not given) [Tetrabenazine]", "parasite growth": "132 ± 1.5"}
{"molecule": "CN1CCc2cc3c(cc2C1C1OC(=O)c2c1ccc1c2OCO1)OCO3", "note": "(single isomer, unassigned; (+)) [(+)-Bicuculline]", "parasite growth": "141 ± 54"}
{"molecule": "O=C(Cc1ccc(Cl)c(Cl)c1)N1CCCCC1CN1CCCC1", "note": "(stereo not given)", "parasite growth": "82.1 ± 15"}
{"molecule": "COc1ccc(C[C@H]2NC[C@H](O)[C@H]2OC(C)=O)cc1", "note": "[Anisomycin]", "parasite growth": "< 0"}
{"molecule": "CC(=O)NCCc1c[nH]c2ccccc12", "note": "[N-Acetyltryptamine]", "parasite growth": "146 ± 7.5"}
{"molecule": "Clc1ccc(C2=CCCC3CCC2N3)cn1", "note": "(stereo not given) [UB 165 fumarate]", "parasite growth": "106 ± 11"}
